According to PubChem BioAssay (NCI):
About 83,000 compounds went through this panel and 20% of them were active in at least one assay; those are over-represented in the sample as a whole.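 48-hour exposure, single concentration, 96-well plates; percent growth endpoint where 0 means no net growth. Active: below 10.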 Values without a mark were called inactive. Activity calls are given as the source filed them.

Tests used:
Test in all cases: NCI-60 one-dose screen, 48 h (100 = growth as untreated, 0 = no growth, -100 = all killed)
Details in all cases: 10 µM unless noted
RPMI-8226 leukemia = test system: RPMI-8226 leukemia
OVCAR-5 ovarian = test system: OVCAR-5 ovarian
OVCAR-4 ovarian = test system: OVCAR-4 ovarian
SK-OV-3 ovarian = test system: SK-OV-3 ovarian
OVCAR-3 ovarian = test system: OVCAR-3 ovarian
HS 578T breast = test system: HS 578T breast
NCI/ADR-RES ovarian = test system: NCI/ADR-RES ovarian
T-47D breast = test system: T-47D breast
OVCAR-8 ovarian = test system: OVCAR-8 ovarian
IGROV1 ovarian = test system: IGROV1 ovarian

SMILES	growth (RPMI-8226 leukemia)	growth (OVCAR-5 ovarian)	growth (OVCAR-4 ovarian)	growth (SK-OV-3 ovarian)	growth (OVCAR-3 ovarian)	growth (HS 578T breast)	growth (NCI/ADR-RES ovarian)	growth (T-47D breast)	growth (OVCAR-8 ovarian)	growth (IGROV1 ovarian)
CCC(CCC(C)C1CCC2C3CC=C4CC(O)CCC4(C)C3CCC12C)C(C)C (stereo not drawn) (tested in a mixture with another compound)	81.4%	103%	93.7%	127%	103%	87.3%	59.6%	95.3%	–	–
CCOC(=O)c1c(C)nc(C)c(C(=O)OCC)c1-c1cccnc1	104%	97.8%	97.8%	99.2%	115%	122%	103%	92%	–	–
CCCCCCCC/C=C/CCCCCCCC1=NC(C)(C)CN1CCO	–	87.3%	52.3%	78.6%	32.8%	35.1%	–	0.508% (active)	45%	-40.5% (active)
Cc1cc(CC(=O)O)n(C)c1C(=O)c1ccc(Cl)cc1	103%	–	119%	119%	118%	110%	97.8%	–	–	–
CCOC(=O)C(Cc1ccccc1)(C(=O)OCC)C(Br)C(=O)c1ccccc1 (stereo not drawn)	–	98.1%	39.8%	92.2%	61.3%	83.1%	85.1%	–	81.4%	75.1%
O=C(CSCC(=O)N/N=C/c1ccccc1O)N/N=C\c1ccccc1O	–	56.2%	27.5%	27.8%	34.5%	–	26.1%	35.5%	28.3%	18.9%
CCCCCCCCCCCCCCCCCC1=NC(C)(C)CN1CCO	–	82.4%	33.5%	-36.2% (active)	-9.27% (active)	-38.4% (active)	55.5%	-23.9% (active)	1.75% (active)	-26.4% (active)
CC1=C(C(=O)Nc2ccccc2)C(c2ccc3c(c2)OCCO3)NC(=O)N1 (stereo not drawn)	–	102%	106%	101%	106%	101%	101%	101%	102%	104%
Nc1nc2ncc(CCNc3ccc(C(=O)NC(CCC(=O)O)C(=O)O)cc3)nc2c(=O)[nH]1 (stereo not drawn)	112%	90.1%	104%	110%	–	101%	-2.15% (active)	115%	–	–
ClC1=C(Cl)C(=C2C(Cl)=C(Cl)C(Cl)=C2Cl)C(Cl)=C1Cl	–	115%	100%	91.6%	114%	94.1%	105%	79.5%	97.7%	108%
CN1CCCC1c1cccnc1 (stereo not drawn)	70.7%	-6.38% (active)	104%	–	117%	112%	-37% (active)	110%	–	–
COc1ccc(-c2c(-c3cc(OC)c(OC)c(OC)c3)noc2N)cc1	10.9%	–	38.8%	20.6%	-29.7% (active)	30%	11.1%	61.2%	–	–
CCCCCCCCCCCCNc1ncnc2[nH]ncc12	63%	90.6%	77.8%	105%	79.5%	92.4%	83.8%	62.8%	–	–
CN1COc2ccc3ccccc3c2C1	–	77%	91.7%	103%	98.9%	–	89.8%	88.2%	93%	86.3%
CN1C(=O)/C(=C/c2nc(-c3cccc(F)c3)n3ccccc23)c2ccccc21	–	100%	41.9%	66.6%	60.6%	33%	66.4%	50.1%	34.9%	7.47% (active)
O=C1N(C2CCCCC2)C(=O)N1C1CCCCC1	-16.7% (active)	28.9%	–	71.8%	59.7%	-2.96% (active)	35.5%	43.7%	–	–
COc1ccc(/C=C2\COc3ccc(O)c(O)c3C2=O)cc1OC	–	-16.6% (active)	30.1%	40.2%	-16.7% (active)	17.8%	2.76% (active)	-5.4% (active)	8.42% (active)	-33.4% (active)
ClC1=C(Cl)C(Cl)=C(Cl)C1=Cc1ccc(Cl)cc1	-43.2% (active)	71.9%	–	–	-96.8% (active)	-12.2% (active)	-47.5% (active)	25.3%	–	–
CC(C)COCC(CN(Cc1ccccc1)c1ccccc1)N1CCCC1 (stereo not drawn)	46.4%	–	49.9%	74.9%	72.4%	81.6%	65.2%	66.1%	–	53.3%
O=C(/C=C/c1ccccc1)CC(c1ccccc1)N1CCOCC1 (stereo not drawn)	–	98.7%	105%	98.4%	78.9%	–	104%	81.3%	85.1%	91.8%
COc1cc(C2C=C(c3ccc(C)cc3)Nc3nc(SC)[nH]c(=O)c32)ccc1Oc1ccnc2cc(Cl)ccc12 (stereo not drawn)	65.6%	84.3%	–	106%	81.1%	90.8%	72.6%	82.3%	–	90.5%
Clc1ccc(-n2cnc3c(Cl)ncnc32)cc1Cl	–	82.5%	103%	99.8%	98.9%	–	107%	82.2%	88%	54.6%
CC1SC(c2c(Cl)cccc2Cl)N(NC(=O)c2[nH]c3ccc(F)cc3c2-c2ccccc2)C1=O (stereo not drawn)	–	78.3%	-54.7% (active)	19.1%	-62.2% (active)	-8.04% (active)	–	2.88% (active)	33.1%	-6.28% (active)
Cc1cc(N2CCOCC2)nc(N2CCOCC2)n1	99.2%	99.7%	–	99.2%	107%	95.4%	–	98%	–	76.6%
CC1(C)OC(=O)C(=Cc2ccccc2Br)C(=O)O1	95.5%	96.6%	–	111%	106%	101%	106%	102%	–	102%
CCOc1cc(C(C)(C)C)ccc1C1=N[C@H](c2ccc(Cl)cc2)[C@H](c2ccc(Cl)cc2)N1C(=O)N1CCN(CC#Cc2cccc3c2CN([C@@H]2CCC(=O)NC2=O)C3=O)CC1	–	76%	26.5%	62.4%	41.1%	16.9%	25.9%	13.3%	17.2%	8.46% (active)
COc1cc(/C=C2\COc3ccc(O)cc3C2=O)cc(OC)c1	–	73.7%	93.4%	91.7%	37.1%	77.4%	65.8%	60.3%	40.4%	73.2%
O=C(c1ccccc1)c1ccccc1Cl	88.5%	104%	–	108%	106%	102%	105%	98.9%	–	106%
CCOC(=O)c1ccccc1OC(=O)NNc1ccccc1	–	83.7%	63.6%	93.7%	77.7%	–	58.1%	57.3%	71.3%	60.4%
c1ccc(Nc2nnc(-c3cc(-c4cccnc4)n(-c4ccccc4)n3)s2)cc1	–	105%	–	109%	106%	119%	62.4%	51.3%	59.9%	108%
